# Measured values taken from the supplement of paper PMC8728848.
# Many of the other results were omitted from the sample, so the strongest signals are more common in it than they were.
# What was measured:
# Test in all cases: glycan array binding signal (z-score within array); higher = stronger binding
# Settings in all cases: glycan notation: IUPAC condensed, linker removed
# [1] = biological target: GalNAc(b1-3)Gal(a1-4)Gal(b1-4)GlcNAc
# Method in brief: (§1)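 Columns mapping to the same glycan were averaged after glycan names were converted to IUPAC-condensed notation. The data come from 3228 arrays in the Consortium for Functional Glycomics database, limited to those with an available protein sequence. Binding is reported as a within-array Z-score averaged across arrays of one protein sequence and across linkers.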
# GalNAc(b1-4)GlcNAc = biological target: GalNAc(b1-4)GlcNAc
# Method in brief: as §1
# [2] = biological target: GalNAc(b1-4)GlcNAc(b1-2)Man
# Method in brief: as §1
# [3] = biological target: GalNAc(b1-4)GlcNAc(b1-3)GalNAc(b1-4)GlcNAc
# Method in brief: as §1
# GalNAc(b1-4)GlcNAc6S = biological target: GalNAc(b1-4)GlcNAc6S
# Method in brief: as §1
# GlcA(b1-6)Gal = biological target: GlcA(b1-6)Gal
# Method in brief: as §1
# [4] = biological target: GlcNAc(a1-4)Gal(b1-4)GalNAc
# Method in brief: as §1
# [5] = biological target: GlcNAc(a1-4)Gal(b1-4)GlcNAc(b1-3)Gal(b1-4)GlcNAc
# Method in brief: as §1
# [6] = biological target: GlcNAc(b1-2)Gal(b1-3)GalNAc
# Method in brief: as §1
# [7] = biological target: GlcNAc(b1-2)[GlcNAc(b1-6)]Man(a1-6)[GlcNAc(b1-2)Man(a1-3)]Man(b1-4)GlcNAc(b1-4)GlcNAc
# Method in brief: as §1
# [8] = biological target: GlcNAc(b1-2)[GlcNAc(b1-6)]Man(a1-6)[GlcNAc(b1-2)Man(a1-3)]Man(b1-4)GlcNAc(b1-4)[Fuc(a1-6)]GlcNAc
# Method in brief: as §1
# [9] = biological target: GlcNAc(b1-3)Gal(b1-4)GlcNAc
# Method in brief: as §1
# [10] = biological target: GlcNAc(b1-3)Gal(b1-4)GlcNAc(b1-6)[Gal(b1-3)]GalNAc
# Method in brief: as §1
# GlcNAc(b1-4)GlcNAc = biological target: GlcNAc(b1-4)GlcNAc
# Method in brief: as §1
# [11] = biological target: Neu5Ac(a2-3)Gal(b1-3)GlcNAc
# Method in brief: as §1
# [12] = biological target: Neu5Ac(a2-3)Gal(b1-3)[GlcNAc(b1-6)]GalNAc
# Method in brief: as §1
# [13] = biological target: Neu5Ac(a2-3)Gal(b1-4)GlcNAc
# Method in brief: as §1
# [14] = biological target: Neu5Ac(a2-3)Gal(b1-4)GlcNAc(b1-3)Gal(b1-4)GlcNAc(b1-2)Man(a1-3)[Neu5Ac(a2-3)Gal(b1-4)GlcNAc(b1-3)Gal(b1-4)GlcNAc(b1-2)Man(a1-6)]Man(b1-4)GlcNAc(b1-4)GlcNAc
# Method in brief: as §1
# [15] = biological target: Neu5Ac(a2-3)Gal(b1-4)GlcNAc(b1-3)Gal(b1-4)GlcNAc(b1-3)Gal(b1-4)GlcNAc(b1-2)Man(a1-3)[Neu5Ac(a2-3)Gal(b1-4)GlcNAc(b1-3)Gal(b1-4)GlcNAc(b1-3)Gal(b1-4)GlcNAc(b1-2)Man(a1-6)]GalNAc
# Method in brief: as §1
# [16] = biological target: Neu5Ac(a2-3)Gal(b1-4)[Fuc(a1-3)]GlcNAc(b1-6)[Neu5Ac(a2-3)Gal(b1-3)]GalNAc
# Method in brief: as §1
# [17] = biological target: Neu5Ac(a2-6)Gal(b1-4)GlcNAc
# Method in brief: as §1
# [18] = biological target: Neu5Ac(a2-6)Gal(b1-4)GlcNAc(b1-2)Man(a1-3)[Neu5Ac(a2-3)Gal(b1-4)GlcNAc(b1-2)Man(a1-6)]Man(b1-4)GlcNAc(b1-4)GlcNAc
# Method in brief: as §1
# [19] = biological target: Neu5Ac(a2-6)Gal(b1-4)GlcNAc(b1-3)Gal(b1-3)GlcNAc
# Method in brief: as §1
# [20] = biological target: Neu5Ac(a2-6)GlcNAc(b1-4)GlcNAc(b1-4)GlcNAc
# Method in brief: as §1
# [21] = biological target: Neu5Ac(a2-8)Neu5Ac(a2-3)[GalNAc(b1-4)]Gal(b1-4)Glc
# Method in brief: as §1
binder,measurement,setting,value
SJA (Sophora japonica) (protein) FLGLFNSGGYSSSYQIVAVEFDTYINEWDPKTRHIGIDINSINSTKTVTWGWENGEVAIVLISYKAATETLTVSLTYPSSQTSYILSAAVDLKSILPEWVRIGF,glycan array binding signal (z-score),[1],-0.186
same,glycan array binding signal (z-score),GalNAc(b1-4)GlcNAc,3.38
same,glycan array binding signal (z-score),[2],2.46
same,glycan array binding signal (z-score),[3],8.25
same,glycan array binding signal (z-score),GalNAc(b1-4)GlcNAc6S,3.05
same,glycan array binding signal (z-score),GlcA(b1-6)Gal,-0.111
same,glycan array binding signal (z-score),[4],-0.15
same,glycan array binding signal (z-score),[5],-0.229
same,glycan array binding signal (z-score),[6],-0.192
same,glycan array binding signal (z-score),[7],-0.255
same,glycan array binding signal (z-score),[8],-0.375
same,glycan array binding signal (z-score),[9],-0.101
same,glycan array binding signal (z-score),[10],-0.24
same,glycan array binding signal (z-score),GlcNAc(b1-4)GlcNAc,-0.142
same,glycan array binding signal (z-score),[11],-0.139
same,glycan array binding signal (z-score),[12],-0.156
same,glycan array binding signal (z-score),[13],-0.241
same,glycan array binding signal (z-score),[14],0.783
same,glycan array binding signal (z-score),[15],3.51
same,glycan array binding signal (z-score),[16],-0.056
same,glycan array binding signal (z-score),[17],-0.22
same,glycan array binding signal (z-score),[18],-0.178
same,glycan array binding signal (z-score),[19],-0.207
same,glycan array binding signal (z-score),[20],-0.288
same,glycan array binding signal (z-score),[21],-0.232
